High-throughput results (PubChem BioAssay)
Pf Dd2 growth = Plasmodium falciparum Dd2 growth inhibition; AID 1347417; actives 4.3% (n = 120,000); P. falciparum Dd2 growth, SYBR Green, 72 h; Potency, µM (doses to about 28.9 µM), for inactives: top-dose activity, negative = inhibition, usual class: inhibitors; active = well fitted inhibition curve with a large enough effect;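 also: plate controls were DMSO vehicle for no effect and reference drug for full effect; nearly all actives have a fitted effect of over 65% in size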
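Readout: SYBR Green fluorescence, 485 nm excitation, 535 nm emission, after ~16 h lysis at 37C. Before that, Dd2-infected red cells (2.5% hematocrit) grew 72 h with compound, 29 uM top final concentration.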
* hit, by the source's call; i = inactive; [ ] = another dose, or the depositor's remark. The entries come from a sample that favours hits as a whole. Potency is read from the fitted curve at half-maximal effect.

SMILES	Pf Dd2 growth
Cc1noc([C@@H]2C[C@H](NC(=O)c3ccc(C#N)cc3)CN2C)n1	-2%[44.1 µM]
CCC1CCCCN1CCCNC(=O)c1c(O)nc2ccccn2c1=O (configuration not stated)	-5%
c1cc2c(cc1N1CCC(N[C@H]3C[C@@H]4OCC[C@H]34)CC1)CCC2	-13%
O=C([C@@H]1C[C@H](Oc2cccnc2)CN1C(=O)c1cc2ccccc2[nH]1)N1CCCC1	i
Cc1occc1C(=O)N[C@@H]1CN(S(C)(=O)=O)C[C@H]1CN(C)C	4%
COc1cc(NC(=O)N2CCCC(Cn3cnc4cccnc43)C2)cc(OC)c1OC (configuration not stated)	i
COc1ccc(CCC(=O)NCCc2csc(-c3cccc(C)c3)n2)cc1	-19%
Cn1ccnc1-c1ccc(N2CC[C@@]3(O)CCN(S(C)(=O)=O)C[C@H]3C2)nn1	-8%
CC(=O)N1C[C@@H](C(=O)N2CCN(c3ccccn3)CC2)[C@H](c2nc(C)no2)C1	3%
O=C(CN1C(=O)C2(SCC(=O)N2c2ccccc2)c2ccccc21)NCc1ccccc1 (configuration not stated)	-14%
CCS(=O)(=O)c1c(Nc2cc(C)ccc2C)sc(C(=O)c2ccccc2)c1N	-21%
COc1cccc(C(=O)c2cn(CC(=O)NCc3ccccc3Cl)c3nc(C)ccc3c2=O)c1	-5%
Cc1cn2nc(C(=O)Nc3ccc(N(C)C)cc3)cc2c(N2CCCC2)n1	0.63µM*
CCN1CCCC2(Cc3ccccc3CN(C(=O)C(C)C)C2)C1 (configuration not stated)	11µM*
O=C(COc1ccc(F)cc1)N1CC(Oc2cccc(-c3nc(-c4ccccc4)no3)c2)C1	2.2µM*
Cc1ccccc1OCC(=O)Nc1ccc2nc(SCC(=O)N(C)c3ccccc3)sc2c1	-28%
CNCc1cccn1C	-1%[44.1 µM]
CCOc1cccc(CN2C(=O)C3(CCOCC3)CC2c2nnnn2C(C)(C)C)c1 (configuration not stated)	i
CCCN[C@H]1C[C@@H](Cc2cc(COc3ccccc3)on2)C1(C)C	i
Cc1ccc(-c2noc([C@@H]3CCCN3C(=O)c3ccc(Cl)cc3)n2)cc1	16%
COc1ccc(CCN2CC(C(=O)NCCc3ccc(C)cc3)CC2=O)cc1OC (configuration not stated)	24%
CCOc1ccc(CN2C(=O)c3ccccc3Sc3ccc(C(=O)NCc4ccc(C)cc4)cc32)cc1	13µM*
COc1ccc(CC(=O)NCc2cccc(SC)c2)cc1	-32%
O=C1NCCCCCCN(S(=O)(=O)c2ccccc2)[C@H]2CCC[C@@H]12	-10%
COCCNC(=O)c1ccc(Cn2c(SCC(N)=O)nc3ccccc3c2=O)cc1	-27%
SMILES	Pf Dd2 growth
Cc1ccccc1NC(=O)c1ccc2c(c1)c(C)c(C)n2Cc1ccccc1	-3%
Cc1ccc(CCNC(=O)c2ccc3c(c2)N(Cc2cccc(F)c2)C(=O)c2ccccc2S3)cc1	2%
CCn1c(C)c(CN2CCc3nc(N(C)C)[nH]c(=O)c3CC2)c2ccccc21	30%[5.79 µM]
Cc1cccc(C)c1NC(=O)Cn1c(=O)n(-c2ccccc2)c(=O)c2c1cc(C)n2C	60%
N[C@@H](CO)c1nc(C2CCOCC2)nn1-c1ccccc1F	3%
COc1ccccc1CC(=O)NCCn1cccc1-c1nc(-c2ccccc2)no1	8.9µM*
COCCN1C(=O)c2[nH]nc(-c3cc(C)ccc3O)c2C1c1ccc(C(C)C)cc1 (configuration not stated)	8.9µM*
CCc1ccc(NC(=O)C2CCCN(S(=O)(=O)c3ccc(F)cc3)C2)cc1 (configuration not stated)	4%
CC1(C)C(=O)N(Cc2ccccc2)[C@H]2CN(CC3CCOC3)C[C@H]2[S+]1(=O)[O-] (some centres not stated)	11%[44.1 µM]
c1cnc2nc(C3CCNCC3)[nH]c2c1	-4%[44.1 µM]
O=C(CCc1ccc(O)cc1)N1CC[C@H](N2CCOCC2)[C@H](CCCO)C1	1%
CCC1(C(=O)Nc2ccc(C(C)C)cc2)CCCCC(=O)N1 (configuration not stated)	i
CCc1ccccc1Nc1nn2c(=O)c3ccc(C(=O)NC(C)C)cc3nc2s1	-20%
CNC(=O)[C@@H]1C[C@@H](O)CN1C1CCN(C(=O)c2ccccc2OC)CC1	-22%
Cc1cc(CN2CCC(N3CCOCC3=O)CC2)no1	15%[44.1 µM]
CC(=O)N1CC2(Cc3ccccc31)CN(C(=O)c1ccccc1C)C2	5%[44.1 µM]
CCOc1ccc(CCNC(=O)c2ccc(C)c(-n3c(C)nc4cccnc43)c2)cc1OCC	-2%
COc1ccc(-c2noc(-c3cccn3CC(=O)N3CCOc4ccc(C)cc43)n2)cc1F	4µM*
COC[C@@H]1CN(Cc2ccc(F)c(F)c2)C[C@H]1C(=O)NC1CC1	-30%
CC1CCN(Cc2nnnn2CC(=O)N(Cc2ccncc2)CC2CCCO2)CC1 (configuration not stated)	2%
O=C1NC(=NC2CCCC2)C2(CCN(Cc3ccc(F)cc3)C2)N1c1cc(F)cc(F)c1 (configuration not stated)	2µM*
Cc1ccccc1CNC(=O)C1CCC(=O)N(CCCc2ccccc2)C1 (configuration not stated)	-18%
N#Cc1ccc(S(=O)(=O)N2CCC3(CC2)CC2C(=O)NCCN2C3)cc1 (configuration not stated)	8%
